INS-1E GSIS act = primary screen for activators of insulin secretion dependent on glucose, INS-1E cells, GLuc reporter luminescence; INS-1E GLuc reporter insulin secretion, 2-3 h; activation, % at 16.6 µM; 370,000 compounds, 0.61% hits;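 active = lowest replicate activation of at least 40%, so every replicate reaches that level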;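 also: 0% = median of neutral control wells and 100% = median of IBMX positive control wells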
dFosB act = enhances mouse delta FosB homodimer DNA binding; P13346; purified delta FosB, TAMRA-CDK5 oligo fluorescence polarization; percent of positive-control signal above neutral wells; activation, % at 25 µM; 340,000 compounds, 0.99% hits;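 active = mean activation above about 17%, with every replicate also reaching it, limit read from the data, passing the limit was not always enough; inconclusive = only one of the two conditions met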
Vif imaging = inhibitors of HIV Vif | inhibition, % at 7.49 µM | HEK293T cells, Vif self-association by quenched fluorescence, imaging, 24 h | 340,000 compounds, 0.35% hits; in the data active = inhibition above about 50%, passing the limit was not always enough; inconclusive = no clear call, values can overlap the other calls; inactive = below about 31%
Neddylation inh = blocks human cullin neddylation; P61081+Q13564; TR-FRET cullin neddylation, biochemical; inhibition, % at 25 µM; 360,000 compounds, 0.58% hits; AID 651699; in the data active = inhibition above about 36%
Target sequence (P61081 whole entry, looked up): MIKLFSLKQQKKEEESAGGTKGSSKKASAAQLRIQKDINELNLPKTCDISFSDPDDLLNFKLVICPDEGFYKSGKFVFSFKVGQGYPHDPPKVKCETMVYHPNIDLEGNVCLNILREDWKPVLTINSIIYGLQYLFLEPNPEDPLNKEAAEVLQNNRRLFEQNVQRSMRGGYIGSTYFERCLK
Target sequence (Q13564 whole entry, looked up): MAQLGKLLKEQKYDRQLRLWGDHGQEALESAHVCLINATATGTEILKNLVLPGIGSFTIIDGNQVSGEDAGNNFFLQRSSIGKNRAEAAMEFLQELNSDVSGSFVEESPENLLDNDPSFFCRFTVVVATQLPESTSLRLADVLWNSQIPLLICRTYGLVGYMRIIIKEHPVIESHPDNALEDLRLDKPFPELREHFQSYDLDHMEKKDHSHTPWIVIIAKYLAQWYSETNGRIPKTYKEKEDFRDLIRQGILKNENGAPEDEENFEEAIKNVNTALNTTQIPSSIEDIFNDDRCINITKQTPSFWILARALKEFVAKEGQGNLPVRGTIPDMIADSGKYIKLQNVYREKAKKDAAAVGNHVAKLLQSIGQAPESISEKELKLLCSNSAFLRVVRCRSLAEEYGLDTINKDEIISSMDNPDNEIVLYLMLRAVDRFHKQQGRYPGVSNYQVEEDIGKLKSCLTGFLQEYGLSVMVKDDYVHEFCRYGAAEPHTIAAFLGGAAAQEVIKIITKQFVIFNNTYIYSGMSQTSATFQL
Bfl-1 A1 inh = inhibitors of the anti-apoptotic protein A1, read as caspase activation | MEF A1-2A-BIM cells, Caspase-Glo 3/7 luminescence, 3 h; percent of clofoctol response, vehicle zero | caspase activation, % (test concentration not listed) | 330,000 compounds, 0.066% hits;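 active = over half of replicate activation scores above 10%, or exactly half above 10 with the replicate mean above 10; inconclusive = replicate mean below 10 yet half the replicates above 10; inactive = over half of replicates below 10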
Starred values were filed as active, the others as inactive; ? = inconclusive; / = no result given. An excerpt weighted towards active compounds, which were near 1.9% of everything screened.

SMILES | INS-1E GSIS act | dFosB act | Vif imaging | Neddylation inh | Bfl-1 A1 inh
COc1ccc2c3c(n(C)c2c1)[C@H](CO)N(Cc1cccc(Cl)c1)CC31CCN(C(C)=O)CC1 | 9.0 | / | / | / | /
O=C1CCC(=O)N1CCC(c1ccc(F)cc1)c1ccco1 (stereo unspecified) | -1.9 | -7.4 | 14.6 | -5.6 | 0.4
NC(=S)N/N=C/c1coc2c(ccc3ccccc32)c1=O | 7.5 | -12.3 | 8.4 | 12.7 | -1.5
COC(=O)c1ccc(SCC(=O)NC2CCCC2)c([N+](=O)[O-])c1 | 5.3 | -5.7 | ? | -21.4 | ?
CC(=O)Nc1ccc2c(c1)CC(=O)N(C)C[C@H](C)[C@@H](CN(C)C)O2 | -1.6 | / | / | / | /
O=C(NCc1ccccc1)c1ccc(S(=O)(=O)N2CCCCCC2)cc1 | / | / | 76.7* | -3.2 | /
Cc1ccc(C(C)C)c(OCCCNCc2cccnc2)c1 | -2.8 | 0.9 | -2.0 | 5.1 | 0.2
COc1ccc(NC(=O)c2cc(-c3ccco3)nc3ccccc23)cn1 | 24.3 | -20.2 | -0.3 | 19.4 | 0.3
CC(=O)Oc1cc(C(=O)OCC(=O)NC23CC4CC(CC(C4)C2)C3)cc(OC(C)=O)c1OC(C)=O | -3.8 | -7.2 | 67.2* | 5.7 | /
CCC(=O)N(C)C[C@@H]1Oc2cc(-c3ccncc3)ccc2S(=O)(=O)N([C@@H](C)CO)C[C@@H]1C | 14.1 | / | / | / | /
O=C(NC(=S)Nc1ccc(NC(=O)c2ccccc2)cc1)c1ccc(F)cc1 | 12.5 | 2.6 | 50.5* | -2.8 | -1.5
Nc1nsc2ccccc12 | 4.6 | 5.8 | -0.4 | -7.0 | -0.1
O=C(/C=C/c1ccco1)N1CCC(Cc2ccccc2)CC1 | -34.9 | -7.6 | 64.9* | 10.6 | -0.1
CC(C)CCNC(=O)CCc1nnc(COc2ccccc2)o1 | -11.3 | -4.0 | 85.5* | -0.2 | /
COc1cccc(-c2ccc3n(c2=O)C[C@@H]2[C@@H](CO)[C@H](C(=O)NC4CCC4)N[C@H]32)c1 | 9.4 | / | / | / | /
CC(=O)c1sc(NC(=O)COc2ccc([N+](=O)[O-])cc2)nc1C | 8.5 | 0.0 | 98.4* | -34.6 | 0.3
CN(C)c1nc(OCc2ccccc2)c2ncc(=O)[nH]c2n1 | 3.7 | -13.9 | -0.5 | 44.4* | 2.6
COc1ccc(OCC(=O)Nc2cc3c(cc2C(=O)O)OCCCO3)cc1 | 15.7 | -1.6 | 51.6* | 16.4 | -1.3
CCOC(=O)C1=C2c3cc(OC)c(OC)cc3CC(C)(C)N2C(=O)C1=O | 44.9* | 1.3 | 2.9 | 7.4 | 1.7
O=C(O)c1cc(-c2ccc3c(c2)OCO3)nc2ccc(Cl)cc12 | 1.5 | -4.3 | -1.8 | 53.9* | -0.3
Cc1noc(C)c1S(=O)(=O)Nc1ccc2c(c1)CC(=O)N([C@H](C)CO)C[C@@H](C)[C@H](CN(C)C(=O)Nc1ccc3c(c1)OCO3)O2 | -10.1 | / | / | / | /
Cc1cccc2nc(C(=O)Nc3cc(Cl)ccc3-n3cncn3)cn12 | 25.3 | -9.8 | 75.2* | 20.7 | -0.7
C(=N\Nc1nc2ccccc2[nH]1)/c1ccncc1 | -11.5 | 0.8 | -2.6 | -12.6 | -0.7
N/C(=N/O)c1nc(N2CCCC2)nc(N2CCCC2)n1 | 76.5* | 1.6 | 0.9 | 2.5 | /
Nc1nc(Nc2ccccc2)nc(NC2CCCCC2)c1[N+](=O)[O-] | 12.6 | 72.7* | -9.0 | -14.4 | -1.0
SMILES | INS-1E GSIS act | dFosB act | Vif imaging | Neddylation inh | Bfl-1 A1 inh
CCOc1ccc(C(=O)c2cc([N+](=O)[O-])ccc2N2CCOCC2)cc1 | -23.8 | -8.4 | 73.9* | -9.8 | 1.5
Cc1ccc(C(=O)OCn2ncc(Cl)c(Cl)c2=O)cc1 | / | -0.5 | 50.4* | -214.5 | 0.3
O=C(N[C@@H]1CC[C@H](CCNS(=O)(=O)c2cccc(Cl)c2)O[C@@H]1CO)c1ccncc1 | 11.6 | / | / | / | /
CCCNC(=O)N1[C@@H](CO)[C@@H]2c3ccccc3N(C(=O)Nc3ccccc3)C[C@@H]21 | -2.7 | / | / | / | /
C[C@H]1CN([C@@H](C)CO)C(=O)c2cc(-c3cccnc3)cnc2O[C@@H]1CN(C)C(=O)Nc1ccccc1 | 14.4 | / | / | / | /
COc1ccc2cc(CCNS(=O)(=O)c3ccc(NC(C)=O)cc3)c(=O)[nH]c2c1 | -2.7 | -2.7 | 56.9* | 15.1 | 0.5
O=C(C[C@@H]1C[C@H]2c3cc(NC(=O)C4CCC4)ccc3O[C@H]2[C@H](CO)O1)NCCN1CCCCC1 | 10.4 | / | / | / | /
COc1ccc(OC)c(NC(=O)Nc2ccc(O)c3ccccc23)c1 | / | -1.7 | -6.6 | 40.4* | 0.9
Cc1cc(C)c(C)c(S(=O)(=O)N2CCN(CC(=O)Nc3ccc([N+](=O)[O-])cc3)CC2)c1C | 122.4* | -3.7 | 2.2 | 6.7 | -0.8
C[C@H](CO)N1C[C@H](C)[C@@H](CN(C)C(=O)Cc2ccncc2)Oc2ncc(C3=CCCC3)cc2C1=O | -9.1 | / | / | / | /
CC(C)NC(=O)Nc1ccc2c(c1)C(=O)N([C@H](C)CO)C[C@@H](C)[C@H](CN(C)S(=O)(=O)c1cccs1)OCCCC[C@H](C)O2 | -20.2 | / | / | / | /
COc1ccc(NS(=O)(=O)c2ccc(O)c(NC(=O)c3ccc(S(=O)(=O)N4CCCCCC4)cc3)c2)cc1 | -22.2 | 4.0 | -8.8 | -1.0 | 0.9
N#Cc1cc2c(=O)n3ccccc3nc2n(-c2ccccc2Cl)c1=O | 13.2 | -7.8 | 153.8* | / | 0.5
O=C(N[C@@H]1CC[C@H](CCn2cc(-c3ccccc3)nn2)O[C@H]1CO)c1ccccc1F | 5.1 | / | / | / | /
COCCNC(=O)c1ccc2c3n(nc2c1)-c1ccc(C)cc1CO3 | 8.3 | -3.3 | / | 51.7* | -1.4
CCOc1ccccc1N(CC(=O)NCC1CCCO1)C(=O)CCC(=O)Nc1nccs1 (stereo unspecified) | -2.5 | -6.0 | 60.6* | 8.1 | 0.2
O=C(C1CCCCC1)N1CC2(C1)[C@H](c1ccccc1)[C@H](CO)N2Cc1cncnc1 | -1.7 | / | / | / | /
Cc1ccccc1NC(=O)/C=C/c1ccc([N+](=O)[O-])s1 | / | -3.5 | / | 43.9* | -1.9
Nc1nc2n(n1)C(c1cccc(Cl)c1)CC(c1ccc(F)cc1)N2 (stereo unspecified) | 48.5* | -11.9 | 3.4 | 16.0 | 0.5
CC1(C)Cc2c(sc3nc(SCC(=O)NCc4ccco4)n(-c4ccccc4)c(=O)c23)CS1 | / | 2.0 | 19.2 | -16.1 | 0.1
Cc1cnc(NC(=O)CN2CCN(c3ccccn3)CC2)s1 | 0.0 | 4.3 | 114.1* | -7.2 | 0.0
CCCNC(=O)[C@H]1[C@H](CO)[C@H]2Cn3c(ccc(-c4ccc(F)cc4)c3=O)[C@@H]1N2CC | 3.9 | / | / | / | /
Cc1ccc(/C=C2\SC(=S)N(CCC(=O)NNC(=O)c3ccccc3O)C2=O)cc1 | -2.6 | 65.8* | -10.5 | -4.2 | 0.3
Oc1cccc(Nc2ncnc3c2oc2ccccc23)c1 | -3.9 | -1.8 | -9.4 | 47.6* | -8.4
O=C1NC(=Nc2cccc(O)c2)S/C1=C\c1cccnc1 | 19.7 | 4.9 | 0.9 | -17.1 | -0.3
